Cruzain inh Det: inhibitors of Trypanosoma cruzi cruzain with detergent. P25779. purified cruzain, Z-FR-AMC fluorescence, 0.01% Triton. Potency, µM, inactives show max response, negative = inhibition, hits mostly inhibitors. 200,000 tested, 0.43% active. AID 1478;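 further: plate controls were neutral wells for no effect and buffer without enzyme for full effect; nearly all actives have a fitted effect of over 40% in size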
Target sequence (P25779 123-467 limits assumed): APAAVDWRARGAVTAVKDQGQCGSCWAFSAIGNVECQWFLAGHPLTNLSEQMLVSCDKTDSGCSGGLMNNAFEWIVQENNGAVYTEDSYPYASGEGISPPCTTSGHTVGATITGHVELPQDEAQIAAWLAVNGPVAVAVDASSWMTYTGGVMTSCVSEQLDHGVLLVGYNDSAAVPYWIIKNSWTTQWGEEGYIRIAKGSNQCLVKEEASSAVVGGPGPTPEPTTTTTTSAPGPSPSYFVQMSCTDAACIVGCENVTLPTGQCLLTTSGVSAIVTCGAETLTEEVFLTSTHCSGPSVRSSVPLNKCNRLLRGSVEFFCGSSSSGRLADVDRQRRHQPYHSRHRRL
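Compounds were screened in titration against cruzain (1.5 nM) with 0.01% Triton X-100 to counter colloidal aggregation. Activity was the AMC fluorescence increase over 60 s after adding 2 uM Z-FR-AMC at pH 5.5.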
Cruzain inh noDet: cruzain (T. cruzi) inhibition without detergent; P25779; Potency, µM, for inactives: max response, negative = inhibition, actives largely listed as inhibitors; purified cruzain, Z-FR-AMC fluorescence, no detergent; AID 1476; 200,000 tested, 2.3% active;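 further: plate controls were enzyme without inhibitor for no effect and buffer without enzyme for full effect; nearly all actives have a fitted effect of over 40% in size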
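Detergent-free condition (0.00005% Triton X-100) in acetate buffer pH 5.5 with DTT. 1.5 nM enzyme and compound were pre-mixed 15 min, then 2 uM Z-FR-AMC substrate added; reaction progress from fluorescence change between first and third reads (60 s).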
Active calls of the source: *; ? = inconclusive. An excerpt weighted towards active compounds, which were near 2.4% of everything screened. The call rests on the fitted dose curve; in most records, active means well fitted curve in the direction sought with a large enough effect; inconclusive means small, poorly fitted or top-dose-only effect, or another doubt; inactive means no such curve, though single readings can be large; an effect the other way counts as inactive or inconclusive. Potency means the concentration at half of the fitted maximal effect.

SMILES	Cruzain inh Det	Cruzain inh noDet
O=[N+]([O-])c1ccc(N/N=C/c2ccc[nH]2)cc1	-24%	25µM*
O=C(Nc1ccc([N+](=O)[O-])cc1)Nc1nc(-c2ccc(Cl)s2)cs1	-1%	5µM*
C/C(=N/NS(=O)(=O)c1ccc(C)cc1)c1cccc(NC(=O)c2cccc(Cl)c2)c1	-4%	-21%
Cn1c(C(=O)NCCCN2CCOCC2)cc2c(=O)n(C)c3ccccc3c21	-2%	0%
NC(=S)NNc1cccc(Cl)c1	-8%	2%
Cc1ccccc1Nc1sc(C(=O)c2ccc3c(c2)OCO3)c(N)c1S(=O)(=O)c1ccccc1	-3%	7.9µM*
O=C(O)c1c(Cl)c(Cl)c(Cl)c(Cl)c1-c1c2cc(I)c(=O)c(I)c-2oc2c(I)c(O)c(I)cc12	13µM*	-28%
O=C(CSC1=NCCS1)Nc1nc2ccccc2s1	-7%	-11%
Oc1cccc(C(=S)N2CCN(Cc3ccccc3)CC2)c1	-10%	0%
COc1cccc(C(=O)Nc2ccc(-n3nncc3-c3ccc(Br)cc3)cc2)c1OC	-1%	-8%
O=C(Nc1ccc(N2CCCC2)c(Cl)c1)c1cccc(-c2cc3ccccc3oc2=O)c1	-2%	4µM*
O=C(COC(=O)CNS(=O)(=O)/C=C/c1ccccc1)NC1CCS(=O)(=O)C1 (stereo not given)	-27%	-22%
CCCCC(=O)Nc1nnc(C)s1	3%	-14%
CC(=O)c1cc(C(=O)Nc2cccc(C)c2)c2ccccn12	-8%	13%
O=C(COc1ccc(Cl)cc1)N(Cc1ccccc1)c1nc(-c2ccccc2)cs1	4%	10µM*
COc1ccc(C2C(=O)N(C3CCCCC3)CC(=O)N2CC2COc3ccccc3O2)cc1 (stereo not given)	-3%	3%
COc1ccc(C2c3[nH]c4ccccc4c3CCN2C(=O)CCC2CCCC2)cc1 (stereo not given)	4%	16µM*
Cc1ccc(SCc2ccc(C(=O)Nc3cccc([N+](=O)[O-])c3)cc2)cc1	5%	20µM*
CC(Sc1nnc(NCc2ccccc2)s1)C(=O)Nc1ccc2c(c1)C(=O)c1ccccc1C2=O (stereo not given)	-9%	32µM*
COc1ccc(NS(=O)(=O)c2cccc(-c3nnc4n3CCCCC4)c2)cc1	4%	10%
Cc1ccc(-c2cc(C(=O)NCc3cnn(C)c3C)c3ccccc3n2)cc1C	-7%	?
CCC(C)NCCOc1cccc(Br)c1 (stereo not given)	3%	-9%
CN1CCN(S(=O)(=O)c2ccc(NC(=O)c3cccc(S(=O)(=O)N4CCCC4)c3)cc2)CC1	4%	-5%
Cn1c(C(=O)NCCN2CCN(c3ccccc3F)CC2)cc2c(=O)n(C)c3ccccc3c21	-4%	-10%
O=C1OCCN1C(=O)[C@H]1[C@H](c2ccccc2)C(c2ccccc2)=NN1c1ccccc1	1%	?
SMILES	Cruzain inh Det	Cruzain inh noDet
COc1ccc(/C=C(\C#N)C(=O)OCC(=O)NCc2ccccc2)cc1	-10%	32µM*
COc1ccccc1CNC(=O)C(CC(C)C)NC(=O)C1CCC(C)CC1 (stereo not given)	-4%	9%
CCOC(=O)CSc1nc(N)c(C#N)c(-c2ccc(OCC)cc2)c1C#N	-3%	0%
CCOC(=O)N1CCN(C(=O)c2cn(CC)c3cc(N4CCN(C)CC4)c(F)cc3c2=O)CC1	-1%	-24%
Cc1cccc(OCC(O)CN2CC3(C)CC2CC(C)(C)C3)c1 (stereo not given)	0%	-6%
O=C(O)C1C2C=CC(C2)C1C(=O)NCCc1ccccc1 (stereo not given)	7%	-1%
CCOc1ccc(Nc2nc(CC(=O)OC)cc(=O)[nH]2)cc1	5%	-8%
COc1cc2c(cc1OC)[C@]13CCN4CC5=CCOC6CC(=O)N2[C@@H]1[C@@H]6C5C[C@@H]43 (stereo not given in full)	0%	1%
CCOc1ccc(C(=O)c2c(N)c(-c3nc(-c4ccc5c(c4)OCO5)cs3)c3ccccn23)cc1	-2%	-19%
Cc1sc2nc(COC(=O)c3ccc(N4CCCC4)c([N+](=O)[O-])c3)[nH]c(=O)c2c1C	-7%	?
CCc1cccc(C)c1Nc1c(-c2ccccc2)nc2sccn12	-12%	-3%
CC(C)(C)n1nnnc1CN(Cc1ccco1)Cc1cc2cc3c(cc2[nH]c1=O)OCO3	2%	-14%
CCSc1nnc(NC(=O)c2cc3c(s2)CCCC3)s1	9%	7.9µM*
O=C(CNc1n[nH]c(=O)[nH]c1=O)N/N=C/c1cccnc1	0%	-6%
COc1cccc(Cn2cnc3c(NS(=O)(=O)c4ccc(Cl)cc4Cl)c(C)c(C)cc32)c1	2%	32µM*
CC(/C=C1\SC(=S)N(CCCC(=O)Nc2ccc(C(=O)O)c(O)c2)C1=O)=C\c1ccccc1	28µM*	?
COc1ccc(CNC(=S)N/N=C/c2ccc(OC)c(OC)c2)cc1	-6%	10%
CCn1c(SCC(=O)N2CCOCC2)nc2oc3c(Cl)cc(Cl)cc3c(=O)c2c1=O	-12%	-14%
COc1ccc(OC)c(-c2cc(C(=O)Nc3sc4c(c3C#N)CCC(C)C4)c3ccccc3n2)c1 (stereo not given)	1%	?
Cc1ccccc1OCCn1nc(C(=O)O)c2ccccc2c1=O	-5%	16%
CCOC(=O)c1c(-c2ccc(C)o2)csc1NC(=S)NC(=O)c1cccs1	-1%	25µM*
O=C(Nc1ccc(-c2nc3ccc(NC(=O)c4cccs4)cc3[nH]2)cc1)c1cccs1	11µM*	25µM*
Cc1ccc(S(=O)(=O)NCCOCCNS(=O)(=O)c2ccc(C)cc2)cc1	-2%	4%
O=C1CC(N2CCOCC2)C(=O)N1CCc1ccccc1 (stereo not given)	1%	-8%
Cc1ccc(/C=C2\SC(N3CCN(C(c4ccccc4)c4ccccc4)CC3)=NC2=O)o1	-12%	7.9µM*
